The values that follow come from PubChem BioAssay AID463173 (ICCB-Longwood Screening Facility, Harvard Medical School, 2010).

Screen size: about 52,000 compounds; about 4,300 (8.3%) were called active. The full list was thinned out, with actives kept by preference. Values without a mark were called inactive. No stated cut-off is given here; in the data, active means survival mostly below about 52% (no sharp cut-off); inactive means mostly above about 56%.

The test system of the experiment is DeltatarO mutant. The experiment is described as follows: growth inhibition of S. aureus wild type versus tarO mutant, primary screen, teichoic acid synthesis inhibitors, RN4220, OD600 (AID 463173). The note with it: OD600, 18 h, stronger effect = lower value, screened at 18.75 µg/mL (by protocol).
Regarding `O=C(c1ccc2c(c1)N(Cc1c(F)cccc1Cl)C(=O)c1ccccc1S2)N1CCCC1`, the survival was 74%.

`Cc1cccc(OC(=O)c2cc(-c3ccc4c(c3)OCCO4)on2)c1C`: the survival is -1% (active).

In the case of `Cc1ccc(NC(=O)CCSc2nc(-c3ccco3)cc(C(F)(F)F)n2)cc1F`, the survival is 48%.

As to `COc1ccc2c(c1)c1c(c(=O)n(CCc3ccccc3)c(=O)n1Cc1ccccc1)n2C`, the survival is 90%.

On to `COC(=O)CNc1cn[nH]c(=O)n1`, for which the survival is 92%.

In the case of `Cc1oc(-c2ccc(Cl)cc2)nc1Cn1c(=O)cc(C)c2c(C)nn(-c3cccc(F)c3)c21`, the survival was 82%.

On to `CCn1ccc2cc(S(=O)(=O)N3CCCN(C(=O)Nc4ccccc4OC)CC3)ccc21`, for which the survival was 80%.

As to `Cc1c(C)n(Cc2ccc(F)cc2)c2ccc(C(=O)N3CCN(c4ccc(Cl)cc4)CC3)cc12`, the survival is 83%.

On to `Cc1ccc2nc(NC(=O)c3nc(SCc4ccccc4C)ncc3Cl)sc2c1`, for which the survival was 98%.

Take `COc1ccc(CCNC(=O)c2cc3c(=O)[nH]c4ccc(C)cc4c3s2)cc1OC`: the survival is 64%.

Consider `CN(C)c1ccc(C2C=C(c3ccccc3)Nc3nnnn32)cc1` (stereo not drawn), for which the survival was 52%.

Turning to `CC(=O)Nc1cccc(-c2nc3ccccc3o2)c1`, the survival is 107%.

On to `CCOc1ccccc1CNC(=O)CCC(=O)N1CCSc2ccccc21`, for which the survival was 107%.

Take `COC(=O)c1scc(-c2ccc(C)cc2)c1S(=O)(=O)Nc1cc(C)ccc1OC`: the survival was 75%.

Regarding `COc1ccccc1CC(=O)Nc1cccc(C)n1`, the survival was 97%.

With `O=C(O)CCC(=O)Nc1ccc2c(c1)oc1ccccc12`, the survival is 86%.

Turning to `CC(=O)Nc1cccc(NC(=O)CSc2ccc(-c3sc(-c4ccccc4)nc3C)nn2)c1`, the survival is -14% (active).

Regarding `O=C(C1CCCCC1)N(Cc1cccnc1)c1nc2c(F)cc(F)cc2s1`, the survival is 88%.

On to `CC(C)(C)c1cc(CN2CCOCC2)c(C(=O)O)o1`, for which the survival was 92%.

In the case of `Cc1ccc(N2CCN(C(=O)c3ccc4c(Cl)c5c(nc4c3)CCCC5)CC2)c(C)c1`, the survival is 88%.

Consider `CC1CCN(S(=O)(=O)c2ccc3c(c2)CCN3C(=O)Nc2ccc(Br)cc2F)CC1`, for which the survival was 74%.

In the case of `COc1ccccc1CNC(=O)CSc1nc2nc(C)c(Cc3ccccc3Cl)c(C)n2n1`, the survival is 46% (active).

Take `Cc1nc(SCC(=O)Nc2ccccc2Cl)cc(-c2ccccc2)n1`: the survival was 56% (active).

For the compound `COc1cc(C(=O)NCc2ccc3c(c2)CCN3C(=O)c2ccncc2)cc(OC)c1OC`, the survival was 101%.

As to `Cc1nn(C(=O)c2ccc(Br)cc2)c(C)c1S(=O)(=O)N1CCOCC1`, the survival is 79%.

`O=C(NCc1ccccc1)c1c2c(nc3ccccc13)C(=O)N(C1CCCCC1)C2`: the survival was 69%.

For the compound `CN(C)c1ccc(C(CNS(=O)(=O)c2ccccc2)N2CCc3ccccc32)cc1` (stereo not drawn), the survival was 99%.

Take `O=C(COc1ccccc1)Nc1sc2c(c1C(=O)Nc1ccccc1)CCCCC2`: the survival was 85%.

`CC(C)(C)n1cnc2cc(NS(=O)(=O)c3ccccc3)ccc21`: the survival is 86%.

Take `Cc1cccc(-c2nc3cc(NC(=O)COc4ccccc4F)ccc3o2)c1`: the survival is 103%.

For `CC(CCc1ccccc1)NC(=O)Cn1c(=O)nc(-c2ccccc2)c2ccccc21` (stereo not drawn), the survival was 99%.

As for `C=C(C)c1cccc(C(C)(C)NC(=O)N(C)C2CCN(C)CC2)c1`, the survival was 82%.

Take `Cc1cccc(NS(=O)(=O)c2c(C)nc3sccn3c2=O)c1C`: the survival was 108%.

As to `Cc1cccc(-n2nnc(-c3nc(-c4cccs4)no3)c2N)c1`, the survival is 87%.

For `COc1ccc(N(C(=O)c2ccc(C)cc2)S(=O)(=O)c2ccc(Cl)cc2)cc1`, the survival was 76%.

Regarding `O=C(Nc1nc2ccccc2n1CCOc1ccccc1Cl)c1ccccc1`, the survival is 17% (active).

With `COc1ccc(CNC(=O)c2nc(SCc3ccccc3F)ncc2Cl)cc1`, the survival is 81%.

As for `O=C(Nc1nc2c(F)cccc2s1)c1ccc(S(=O)(=O)N2CCOCC2)cc1`, the survival is 103%.

As to `Cc1ccc(-c2cc(C(F)(F)F)n3nc(-c4ccc(Cl)cc4)cc3n2)cc1`, the survival is 51%.

On to `CC(=O)N1c2ccccc2N(C)C(=O)C1(C)C`, for which the survival is 88%.

With `COc1ccc(OCc2ccc(-c3nc(C#N)c(N4CCCCC4)o3)o2)cc1`, the survival is 42% (active).

Consider `Cc1cc(-c2ccccc2)nc2cc(C(=O)Nc3ccc(Cl)c(Cl)c3)nn12`, for which the survival is 52%.

Regarding `Cc1ccc(C(=O)c2oc3ccccc3c2NC(=O)COc2ccccc2C)cc1`, the survival is 95%.

With `CCc1ccc(-c2nc3cc(NC(=O)c4ccc(F)cc4)ccc3o2)cc1`, the survival was 83%.

In the case of `Cc1cc(O)c(CN2CCN(c3ccc(F)cc3)CC2)c2oc(=O)cc(C)c12`, the survival was 46%.

Regarding `Cc1ccc(COC(=O)c2[nH]c3c(c2C)C(=O)CC(c2ccc(N(C)C)cc2)C3)cc1` (stereo not drawn), the survival was 77%.

With `CC(=O)Nc1nonc1NC(C)=O`, the survival is 87%.

With `CCOC(=O)c1nc(Nc2ccc(C(=O)OC(C)C)cc2)c2ccccc2n1`, the survival was 68%.

`COc1ccc(N2CCN(CCCNC(=O)c3ccc4nc(N5CCCCC5)sc4c3)CC2)cc1`: the survival is 78%.

As to `Cc1sc2nc(CN3CCN(C(=O)c4ccco4)CC3)n(C(=O)c3ccco3)c(=O)c2c1C`, the survival was 86%.

In the case of `Cc1ccc(Cl)cc1N1CCN(CCCNC(=O)c2ccc3nc(N4CCCCC4)sc3c2)CC1`, the survival is 77%.

With `COC(=O)c1cc(NC(=O)Cn2ncc3c([nH]c4ccccc43)c2=O)cc(C(=O)OC)c1`, the survival is 66%.

`CCc1ccccc1NC(=O)Cn1c(=O)n(C(C)C)c(=O)c2oc3ccccc3c21`: the survival was 66%.

Take `CCCOc1ccc(NC(=O)CC2C(=O)N(c3ccc(C)cc3)C(=O)N2Cc2cccc(OC)c2)cc1` (stereo not drawn): the survival was 46% (active).

Turning to `O=C(Cc1ccccc1F)N1CCC(c2nc3c(nnn3Cc3cccc(Cl)c3)c(=O)[nH]2)CC1`, the survival is 44% (active).

`CCNC(=O)c1c(NC(=O)COc2ccc(F)cc2)sc2c1CCCC2`: the survival is 59%.

On to `CC1CCC(Nc2nnnn2-c2ccccc2)CC1` (stereo not drawn), for which the survival was 87%.

In the case of `CCSC(=C(C#N)C#N)c1cc2c([nH]1)CCCC2`, the survival was 45% (active).

In the case of `CCS(=O)(=O)c1ncc(N(Cc2ccco2)Cc2sccc2C)c(C(=O)Nc2cc(C)ccc2C)n1`, the survival is 106%.

As to `Cc1cccc(OCC(=O)Nc2nc3c(s2)CC(C(C)(C)C)CC3)c1C` (stereo not drawn), the survival was 105%.

On to `Cc1ccc(CN2CCc3nc(N4CCN(c5ncccn5)CC4)ncc3C2)cc1`, for which the survival was 117%.

In the case of `CCn1cc(C(=O)NCC(C)C)c(=O)c2cc(F)c(N3CCN(C(=O)c4ccco4)CC3)cc21`, the survival was 76%.

In the case of `CCCCc1ccc(C(=O)N/C(=C\c2ccc(C)cc2)C(=O)NC2CCCCC2)cc1`, the survival was 66%.

As for `O=C(CSc1nnc(-c2ccccc2Cl)o1)N1CCCc2ccccc21`, the survival is 35% (active).

With `N#Cc1c[nH]n2c(NC3CCCCC3)c(-c3ccccc3F)nc12`, the survival is 56%.

For `CCOc1cc(NC(=S)NCCCN2CCOCC2)c(OCC)cc1NC(=O)C1CC1`, the survival is 94%.

For `CCOc1ccc(CCNC(=O)c2cnc3c(-c4ccc(F)cc4)c(C)nn3c2C)cc1OCC`, the survival was 134%.

Turning to `O=C(NCCc1ccccc1)c1ccc2c(c1)N(Cc1ccccc1)C(=O)c1ccccc1S2=O` (stereo not drawn), the survival was 70%.

On to `CCCSc1ncc(Cl)c(C(=O)NCc2ccc(C)cc2)n1`, for which the survival was 57%.

As for `COC(=O)c1sc(N2C(=O)c3oc4ccccc4c(=O)c3C2c2ccc(O)cc2)nc1C` (stereo not drawn), the survival is 121%.

Consider `CCc1ccccc1NC(=O)CSc1nc2ccccc2nc1Cc1cccc(OC)c1`, for which the survival is 86%.

In the case of `Cc1cccc(-n2nc(C)c(C(=O)N3CCN(c4ccccc4)CC3)c2-n2cccc2)c1`, the survival is 66%.

Turning to `O=C(COC(=O)CCCC1=NS(=O)(=O)c2ccccc2N1)Nc1ccc(Br)cc1`, the survival was 72%.

For `CCc1ccc(N2CC(C)Cn3c2nc2c3c(=O)n(CC(=O)O)c(=O)n2C)cc1` (stereo not drawn), the survival is 77%.

With `Cc1cccc(-c2noc(-c3ccccc3OCC(=O)Nc3ccc([N+](=O)[O-])cc3)n2)c1`, the survival is 50%.

Consider `CCCCCn1c(NCc2ccc(OC)cc2)nc2ccccc21`, for which the survival was 33% (active).

Consider `Cc1ccc(NC(=O)Nc2nc3c(s2)CCCCCC3)cc1C`, for which the survival is 69%.

For the compound `CCOC(=O)c1cc(-c2ccc(C)cc2)nn1Cc1ccccc1`, the survival is -12% (active).

`COc1cc(OC)c(NS(=O)(=O)c2c(C(=O)N3CCC(C)CC3)c(C)n(C)c2C)cc1Cl`: the survival was 17% (active).

With `CCOC(=O)N1CCc2c(sc3c2c(=O)n(Cc2ccccc2)c(=O)n3Cc2cccc(C)c2)C1`, the survival is 83%.

Regarding `CS(=O)(=O)N(CC(=O)NCc1ccncc1)c1ccccc1`, the survival was 85%.

As to `CCOC(=O)c1[nH]c(C)c(CCC(=O)NCc2cccc(Cl)c2)c1C`, the survival was 76%.

Take `CCOc1ccc(C(=O)Nc2ccc3oc(-c4ccc(Br)cc4)nc3c2)cc1`: the survival is 68%.

In the case of `COc1ccc(Cl)cc1NC(=O)CN1Cc2ccccc2C1=O`, the survival is 100%.

Take `CCOc1ccc(C(=O)Nc2cc(-c3nc4ccccc4o3)ccc2C)cc1Cl`: the survival is 51%.

Consider `Cc1sc2ncn(CC(=O)N3CCN(c4cccc(Cl)c4)CC3)c(=O)c2c1S(=O)(=O)N1CCN(c2ncccn2)CC1`, for which the survival is 63%.

Take `O=S(=O)(c1ccc(Cl)cc1)N1CCC(c2ccncc2)CC1`: the survival is 73%.

For `Cc1ccc(-n2nc(C)c(C(=O)NCCCN3CCN(c4cccc(Cl)c4)CC3)c2-n2cccc2)cc1`, the survival is 0% (active).

Turning to `Cc1cccc(CNC(=O)CCCN2C(=O)COc3ccc(C)cc32)c1`, the survival was 112%.

Regarding `COc1ccc(NC(=O)CN2C(=O)CSc3ccc(S(=O)(=O)N(C)C)cc32)cc1Cl`, the survival was 74%.

As to `Cn1cnc(S(=O)(=O)N2CCC(C(=O)N3CCN(c4ccccc4F)CC3)CC2)c1`, the survival is 75%.

In the case of `CCOc1cccc(NC(=O)C2CC(=O)N(CC)C(=Nc3ccc(F)cc3)S2)c1` (stereo not drawn), the survival is 17% (active).

`Cc1cc(C)cc(NC(=O)c2sc3nc(-c4cc5ccccc5oc4=O)[nH]c(=O)c3c2C)c1`: the survival is 43% (active).
